# Source: PubChem BioAssay AID504652 (National Center for Advancing Translational Sciences (NCATS), 2011)
# About 11,000 (3.1%) of roughly 360,000 compounds were called active. Many of the other results were omitted from the sample, so actives are more common in it than they were. Values without a mark were called inactive. Rule as the data show it: active = activity change below about -30%; inactive = the rest.
# Biological target: D(1A) dopamine receptor (Homo sapiens) (UniProt P21728)
# Experiment: Antagonist of Human D 1 Dopamine Receptor: qHTS
# Details: HEK293 TREx D1 cells, calcium flux, dopamine EC80; at 10 µM; stronger effect = lower value
# Outline: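 Tetracycline-induced HEK293 Trex D1 cells, force-coupled to calcium, dye-loaded; compounds added and read 180 s, then EC80 dopamine added and calcium flux tracked kinetically another 180 s.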
# % is scaled to controls: 0 for no effect and ±100 for the full control effect.
# D(1A) dopamine receptor (Homo sapiens), sequence (P21728 whole entry, looked up): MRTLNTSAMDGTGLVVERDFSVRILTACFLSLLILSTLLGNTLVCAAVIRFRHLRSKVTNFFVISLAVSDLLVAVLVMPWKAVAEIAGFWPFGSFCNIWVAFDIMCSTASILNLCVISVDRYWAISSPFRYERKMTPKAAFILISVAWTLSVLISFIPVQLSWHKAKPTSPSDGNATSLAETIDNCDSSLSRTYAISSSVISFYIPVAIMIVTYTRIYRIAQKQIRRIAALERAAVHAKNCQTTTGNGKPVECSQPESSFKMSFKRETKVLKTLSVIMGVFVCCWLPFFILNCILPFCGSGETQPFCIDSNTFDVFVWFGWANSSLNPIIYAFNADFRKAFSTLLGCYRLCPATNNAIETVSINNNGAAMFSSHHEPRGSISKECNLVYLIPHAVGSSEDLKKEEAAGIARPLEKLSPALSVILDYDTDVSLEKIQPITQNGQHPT
row,Compound,"activity change, negative = inhibition"
1,COc1ccccc1CN(C)C(=O)c1cc2ccccc2o1,-35.2% (active)
2,Cc1cccc(N(C)C(=O)CS(=O)(=O)c2cccc3nsnc23)c1,9.37%
3,CCOc1ccccc1NC(=O)Cn1c(=O)n(-c2cccc(C)c2)c(=O)c2c1c1cc(OC)ccc1n2C,9%
4,CCOc1ccc(CNC(=O)c2cc(-c3ccc(Cl)s3)nc3ccccc23)cc1,13.1%
5,CCn1cc2nc(SCc3cccc(F)c3)n(CCc3ccccc3)c(=O)c2n1,11.7%
6,O=S(=O)(c1ccc2c(c1)OCCO2)N1CCN(S(=O)(=O)c2cc(F)ccc2F)CC1,-3.7%
7,S=C(NCc1ccco1)NCc1ccccc1Cl,-32.9% (active)
8,O=S(=O)(c1ccc2c(c1)OCCCO2)N1CCN(S(=O)(=O)c2c(F)cccc2F)CC1,-7.05%
9,Cc1ccccc1CNC(=O)c1ccc(NC(=O)N2CCCCc3ccccc32)cc1,12.4%
10,CCn1cc(C(=O)NCC2COc3ccccc3O2)c2cc(OC)c(OC)cc2c1=O (centres undefined),13.1%
11,C#CCCCc1nc2ccccc2c(=O)n1N,3.38%
12,CCN(CCn1cccn1)Cc1cn[nH]c1-c1ccc(OC)cc1F,0.481%
13,CCN(CC)CCNC(=O)c1cc2c(=O)oc3ccc(C)cc3c2s1,4.45%
14,Fc1ccc2[nH]c3c(N4CCSCC4)ncnc3c2c1,-30.2% (active)
15,O=C(Nc1ccc(F)cc1)C1CCN(C(=O)c2ccc([N+](=O)[O-])cc2)CC1,-37.8% (active)
16,CC1CC1C(=O)OCC(=O)c1c(N)n(C)c(=O)n(C)c1=O (centres undefined),5.53%
17,Cc1cc(C)cc(NC(=O)Cn2nc(N3CCN(c4ccccc4)CC3)ccc2=O)c1,25.5%
18,Cc1ccc2cccc(NC(=O)C(C)Oc3ccc(C)c(C)c3)c2n1 (centres undefined),-2.12%
19,COC(=O)c1cc(C(=O)NC(C)C2CC3CCC2C3)cc([N+](=O)[O-])c1 (centres undefined),-60.3% (active)
20,COc1cccc(C(=O)NC2CCN(C#N)CC2)c1,4.13%
21,CCC(C)Nc1oc(-c2ccc(COc3ccc(Cl)cc3)o2)nc1C#N (centres undefined),-2.28%
22,CCOc1ccccc1C(=O)NC1(C(F)(F)F)NC(=O)N(CCc2ccc(OC)c(OC)c2)C1=O (centres undefined),12%
23,Cc1ccc(C(=O)Nc2nc(N)n(-c3ccccc3)n2)cc1,-1.57%
24,Cc1nn(C)cc1CNC(=O)Nc1ccc(Cl)cc1,5.45%
